# Legend:
# Assay in all cases: PBM binding z-score (relative to random genomic background probes); higher = stronger binding; sequences stand for … in GC…GCGATTGACAGCGTAGAATGAAGG
# [1] = tested on: PPARg:RXRa DBDmut IVT, anti-RXR (DBD mutation: RXRa K156A/R161A, NR concentration 270 nM, RXRa partner concentration 90 nM)
# Method in brief: (§1)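 Each nuclear receptor dimer, without ligand, was incubated for 1 h on custom Agilent 4×180K protein-binding microarrays. Binding was detected with antibodies against each partner (one per run), and scanned fluorescence was regression-normalized. The binding z-scores are referenced to random human genomic background probes.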
# [2] = tested on: PPARg:RXRa IVT, anti-PPARg (NR concentration 270 nM, RXRa partner concentration 90 nM)
# Method in brief: as §1
# [3] = tested on: PPARg DBDmut:RXRa IVT, anti-PPARg (DBD mutation: PPARg1 K132A/R137A, NR concentration 270 nM, RXRa partner concentration 90 nM)
# Method in brief: as §1
# [4] = tested on: PPARg DBDmut IVT, anti-PPARg (DBD mutation: PPARg1 K132A/R137A, NR concentration 270 nM)
# Method in brief: as §1
# [5] = tested on: PPARg homodimer (NR concentration 180 nM)
# Method in brief: as §1
# [6] = tested on: PXR:RXRa (NR concentration 270 nM, RXRa partner concentration 90 nM)
# Method in brief: as §1
# [7] = tested on: PXR homodimer (NR concentration 270 nM)
# Method in brief: as §1
# [8] = tested on: RARa:RXR (NR concentration 270 nM, RXRa partner concentration 90 nM)
# Method in brief: as §1
# [9] = tested on: RARa homodimer (NR concentration 270 nM)
# Method in brief: as §1
# [10] = tested on: RARb:RXRa (NR concentration 270 nM, RXRa partner concentration 90 nM)
# Method in brief: as §1
# [11] = tested on: RARb homodimer (NR concentration 270 nM)
# Method in brief: as §1
# [12] = tested on: RARg:RXRa (NR concentration 270 nM, RXRa partner concentration 90 nM)
# Method in brief: as §1
# [13] = tested on: RARg homodimer (NR concentration 270 nM)
# Method in brief: as §1
# [14] = tested on: RXRa DBDmut IVT, anti-RXR (DBD mutation: RXRa K156A/R161A, NR concentration 90 nM)
# Method in brief: as §1
# [15] = tested on: RXRa homodimer (NR concentration 180 nM)
# Method in brief: as §1
# [16] = tested on: THRa:RXRa (NR concentration 90 nM, RXRa partner concentration 90 nM)
# Method in brief: as §1
# [17] = tested on: THRa homodimer (NR concentration 90 nM)
# Method in brief: as §1
# [18] = tested on: VDR homodimer (NR concentration 270 nM)
# Method in brief: as §1
Sequence,PBM binding z-score [1],PBM binding z-score [2],PBM binding z-score [3],PBM binding z-score [4],PBM binding z-score [5],PBM binding z-score [6],PBM binding z-score [7],PBM binding z-score [8],PBM binding z-score [9],PBM binding z-score [10],PBM binding z-score [11],PBM binding z-score [12],PBM binding z-score [13],PBM binding z-score [14],PBM binding z-score [15],PBM binding z-score [16],PBM binding z-score [17],PBM binding z-score [18]
GCTTCTAGGTCAACTGATGGTCAGCTAAAGCTCG,7.69,7.25,0.0953,0.797,2.01,1.97,-0.405,3.16,0.124,4.42,3.97,5.38,5.89,1.54,3.56,3.5,1.79,0.255
CCAGACAGGTGAGAAGGTATCTCAGCCTCGATTA,0.865,0.119,-1.02,-0.0601,0.414,-0.407,0.0596,0.185,0.147,0.303,-0.0686,0.015,0.26,0.0467,0.0793,-0.219,-0.183,-0.56
CATCCAAGGTCAAGGTCAGTGAAAGAGACTCGAA,3.78,5.22,1.93,0.636,4.53,4.84,1.77,5.12,1.98,5.77,5.3,6.9,7.48,3.81,6.28,4.48,3.62,3.23
ACTTACGGGGCAACGAGGTTATAGCACGCGTATA,2.66,2.16,0.904,0.257,0.811,1.62,0.644,1.73,0.365,1.63,1.13,1.75,1.76,1.63,1.73,2.08,0.279,1.72
CAGCCTGGGTCAGGGCCAGTATAGGAGGAACGTT,-0.161,1.32,-1.28,-1.68,0.728,0.109,-0.685,0.59,-0.125,2.83,2.07,2.63,2.76,-1.29,1.51,1.09,-0.124,-0.545
TTACCAAGGCGAAAGGTCGTTGATGCACGCCTTG,0.0972,2.19,-0.305,-0.595,0.815,1.96,-0.0871,2.49,0.25,1.83,1.7,2.04,1.11,0.253,2.66,1.44,-0.366,1.13
TCGAGTAGGTTACCAATGGGGCGTTCAGCTTTCT,3.2,2.46,-0.504,-0.846,0.122,-0.176,-0.801,0.167,-0.443,0.773,0.227,0.184,0.225,0.454,0.239,-0.0946,-0.39,-0.531
CAGCCTAGGTAAGGGCCAGTATAGGAGGAACGTT,-0.707,-0.473,0.308,-0.484,0.0729,-0.698,-0.364,-0.562,-0.726,-0.0366,-0.166,-0.284,0.264,-1.12,-0.418,-0.373,-0.773,-0.434
ACAGCCAGGTGATGAAGGTAACTCAGGCTATCAT,0.0691,0.392,-0.315,-0.803,-0.425,-0.407,-0.502,0.0022,-0.504,-0.00483,-0.0957,-0.0664,0.0616,-0.658,0.21,1.1,0.166,-0.584
GCTCGGAGGACAAGTTCAGAGCTTTGTCCGTAGA,-0.557,-0.546,-1.36,-1.47,-0.526,0.977,0.281,0.489,-1.39,1.92,1.38,0.89,1.25,1.73,0.198,1.27,-0.148,1.89
TCGAGTAGGTTAGGGGCATTTAGAATGGCGTCGA,2.14,1.43,-0.441,-0.569,0.734,0.534,0.61,0.611,0.362,0.962,0.875,0.265,0.0778,0.475,0.534,0.793,0.327,0.777
CCGAGTAGGTTGTGGGGCATTCAGGCAACGGTGA,1.04,1.29,-1.06,-0.659,0.736,-0.334,0.115,-0.303,0.109,0.0437,0.739,-0.398,-0.497,-0.201,-0.326,0.119,0.578,0.435
CCGACTGGGGCATAAGGTTACGATAAGCCAGCCC,2.87,3.37,-0.323,-1.04,1.02,0.614,-0.423,1.66,-0.594,1.77,1.67,1.92,1.18,-0.47,1.45,1.98,0.985,-0.0834
CGAACTAGGTCAAGGTCAAAGTCGGTTTGTGCCA,8.45,8.59,3.32,1.2,4.39,5.28,2.59,5.41,1.57,4.93,4.96,5.97,6.77,3.12,5.78,4.11,3.7,4.23
GCAGACAGGCGAAACGCAGGTAACTCAGGGTGGC,-0.782,-0.814,-1.19,-1.5,-0.436,-0.82,-0.795,-0.316,-1.37,-0.55,-0.842,-0.359,-0.272,-0.577,-0.167,0.338,-0.81,-0.974
CCAGACAGGAGAAAGGTAACTCAGTCTGGTACGC,0.0518,-0.161,-0.761,-0.621,0.229,-0.00799,0.153,0.168,0.262,0.234,0.0408,0.115,-0.016,-0.0562,0.502,-0.00788,-0.183,-0.102

Sequence,PBM binding z-score [1],PBM binding z-score [2],PBM binding z-score [3],PBM binding z-score [4],PBM binding z-score [5],PBM binding z-score [6],PBM binding z-score [7],PBM binding z-score [8],PBM binding z-score [9],PBM binding z-score [10],PBM binding z-score [11],PBM binding z-score [12],PBM binding z-score [13],PBM binding z-score [14],PBM binding z-score [15],PBM binding z-score [16],PBM binding z-score [17],PBM binding z-score [18]
CGTCAAAGTTCAACTATGGTAACGTAAAGCACGC,0.569,1.9,1.06,1.31,3.74,4.94,4.27,4.14,2.09,5.33,4.39,5.88,6.65,4.74,4.82,3.57,0.175,4.04
AATACAGGGTCACTAGGCCAGACTAGGTACGAAT,4.01,5.9,3.19,1.09,1.28,3.06,0.374,3.87,0.731,4.3,3.25,5.28,4.68,2.72,5.35,3.44,1.22,2.17
ATCTCTCGGTAACAAGTTCAGTGAAAGAGAGGAC,-0.852,0.6,0.792,1.21,0.807,1.46,1.77,0.694,0.38,1.49,1.84,0.867,1.2,0.226,0.539,0.976,0.753,2.29
ACTATTAGTGGAGACGAGGGCAACCGATAGGTTG,-0.144,0.852,0.383,0.735,-0.247,0.218,0.0964,0.0871,0.227,0.779,0.803,0.333,0.653,0.323,0.276,1.45,-0.218,0.427
TCTGGTAGATCAGCAGGTTAAGAAAGCTGGCCAA,0.973,-0.29,-0.344,-0.477,-0.534,-0.014,-0.669,0.363,-0.495,0.127,-0.132,-0.135,-0.628,0.128,0.256,0.0552,-0.418,-0.56
GCTTGGAGATCAAGGTTAAGAAAGACTAAGCTAA,-0.178,0.209,-0.0376,-0.611,0.0193,0.278,-0.313,1.12,-0.305,0.871,0.301,0.332,0.139,-0.28,1,1.16,-0.468,0.0219
ACAGACACGTGAGTGAAGGTAACTCAGCTGGACG,-0.453,-0.172,-0.0263,0.112,-0.539,-0.408,-0.777,-0.0459,-0.522,-0.255,-0.372,-0.114,0.0531,-0.182,0.149,-0.478,-0.846,-0.417
CCATACAGGTGAGAAGGTAACTCAGCCTCGATTA,2.08,1.63,0.397,0.148,0.629,0.166,0.14,0.725,1.02,0.628,0.666,0.662,0.72,0.319,0.539,0.148,0.348,-0.195
AGTATTAGTTGAGACGAGGGCAACCGATAGGTTG,-0.068,0.769,0.458,0.336,0.923,1.63,0.87,1.01,1.25,1.2,1.37,0.642,0.922,0.464,0.65,2.68,0.356,1.53
CAAACTAGGTCACCGGAAGGTCAAAGTGCGCATG,8.63,8.94,1.75,1.74,7.29,6.12,1.81,7.59,2.46,5.39,5.82,8.58,7.66,2.19,6.73,4.72,3.05,3.53
CGTCCAAGGTCATAGCAGGTCAGTGAAGACAGAT,3.54,4.67,0.604,1.12,3.76,6.05,2.47,5.07,1.79,5.09,4.65,6.19,6.53,3.91,5.72,4.99,2.79,3.76
CAAACTGGGTCACGAAAGGTCAAAGTCGAATGAC,8.29,8.88,2.86,1.62,5.34,7.09,2.6,7.48,2.73,5.56,5.73,7.84,8.05,2.44,8.52,5.02,1.75,3.72
TCTTGTAGATAAACAGGAGGTTAAGAAAGATCGA,1.35,0.282,0.991,1.09,0.0399,0.748,-0.0168,1.05,0.379,0.359,0.563,0.413,0.451,0.64,0.929,0.693,-0.428,-0.0637
TCATTTAGGTAAAAGGTGAAAGTCGGTGTGGTAA,4.84,4.91,0.936,1.44,2.08,1.42,0.93,2.74,1.77,2.05,1.9,1.81,1.04,1.68,2.47,2.14,0.844,0.375
CAAACTAGGTCACGAAGGGTCAAAGTCGAATGAC,8.44,9.09,5.43,4.14,6.07,6.48,1,7.14,2.56,5.29,5.36,7.01,7.66,2.33,7.15,4.95,2,3.79

# — the supplement of paper PMC6555819
